AMA1-RON2 inh: qHTS for Inhibitors of AMA1-RON; Towards Development of Antimalarial Drug Lead: Primary Screen. AlphaScreen AMA1-biotinylated RON2 peptide binding. Potency, µM (highest dose often 58.2 µM), actives largely listed as inhibitors. 360,000 tested, 0.2% active. AID 720542, 2013; note: nearly all actives have a fitted effect of over 45% in size
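AMA1 (3D7) with his tag at 25 nM final met compounds first, then biotinylated RON2 peptide at 25 nM; detection used donor plus acceptor beads, 10 µg/mL apiece, read by AlphaScreen after 30 min at room temperature.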
RE007 growth inh: qHTS Assay for Inhibitors of the HIV-1 protein Vpr; S. pombe RE007 Vpr strain, BacTiter-Glo ATP luminescence, 24 h; Potency, µM (doses to about 92.2 µM), hits mostly inhibitors; 360,000 tested, 0.21% active; AID 651644, 2012; active = well fitted falling curve with a large enough effect; inconclusive = small, poorly fitted or top-dose-only effect; inactive = no such curve, though single readings can be large or run the other way; note: nearly all actives have a fitted effect of over 50% in size
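Fission yeast strain RE007, carrying one chromosomally integrated HIV-1 vpr copy, was seeded at OD 0.01 in PMG+AL medium with 23 nL pinned compound. After 24 h at 30 °C and 99% humidity, viability was read by BacTiter-Glo luminescence.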
AmpC no deterg: qHTS Inhibitors of AmpC Beta-Lactamase (assay without detergent); Potency, µM (series often up to 57.1 µM), hits mostly inhibitors; 330,000 tested, 0.52% active; AmpC nitrocefin hydrolysis, absorbance 480 nm, 0.0001% Triton; P00811; note: nearly all actives have a fitted effect of over 20% in size
Target sequence (P00811 whole entry, looked up): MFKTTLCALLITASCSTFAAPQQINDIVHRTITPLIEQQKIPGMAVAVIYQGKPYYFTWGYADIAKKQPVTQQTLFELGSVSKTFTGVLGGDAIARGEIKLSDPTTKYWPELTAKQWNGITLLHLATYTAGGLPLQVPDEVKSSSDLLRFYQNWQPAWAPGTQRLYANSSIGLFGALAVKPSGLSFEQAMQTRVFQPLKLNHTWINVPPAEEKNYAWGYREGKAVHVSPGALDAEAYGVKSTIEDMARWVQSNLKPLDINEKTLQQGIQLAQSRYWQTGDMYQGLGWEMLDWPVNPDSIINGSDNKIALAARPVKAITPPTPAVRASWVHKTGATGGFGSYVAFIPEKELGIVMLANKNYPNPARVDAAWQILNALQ
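20 mM phosphate pH 7.0 + 0.01% (detergent screen) or 0.0001% Triton X-100; 5.3 nM AmpC reagent; cpd preinc 15 min RT; nitrocefin (800 uM stock) to start; A480 q20 s × 4 min; Activity was normalised to no-enzyme and no-compound control wells.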
AmpC inh detg: qHTS Inhibitors of AmpC Beta-Lactamase (assay with detergent) | P00811 | 370,000 tested, 0.041% active | AmpC hydrolysis of nitrocefin, absorbance 480 nm, 0.01% Triton | Potency, µM (top dose mostly 114 µM), most hits filed as inhibitors; note: nearly all actives have a fitted effect of over 25% in size
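20 mM phosphate pH 7.0 + 0.01% (detergent screen) or 0.0001% Triton X-100; 5.3 nM AmpC reagent; cpd preinc 15 min RT; nitrocefin (800 uM stock) to start; A480 q20 s × 4 min; Activity was normalised to no-enzyme and no-compound control wells.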
Numbers stand for hits; i = inactive; ? = inconclusive; nt = no result shown. A selection: hits, their analogues and other compounds. The true share with any hit is near 0.79%. Unless noted, calls come from the whole dose curve; as a rule, active = well fitted curve in the direction sought with a large enough effect; inconclusive = small, poorly fitted or top-dose-only effect, or another doubt; inactive = no such curve, though single readings can be large; an effect the other way counts as inactive or inconclusive.

SMILES | AMA1-RON2 inh | RE007 growth inh | AmpC no deterg | AmpC inh detg
Cc1ccc(NC(=O)CSc2nc(N)c3cc4c(nc3n2)CCCC4)cc1 | i | i | 14µM | i
CC(NC(=O)Nc1ccc(Cl)cc1)c1ccc2c(c1)OCO2 (configuration not stated) | i | i | 8.9µM | ?
O=[N+]([O-])c1ccc(C(O)CN=Cc2ccc(O)cc2O)cc1 (configuration not stated) | i | i | 13µM | i
CCOC(=O)/C(=C/c1ccc(OC(=O)c2ccccc2)cc1)C(C)=O | i | 28µM | i | i
Cc1ccc(Cl)cc1NC(=O)c1cc(CN2CCCC2)on1 | nt | nt | nt | i
O=c1[nH]c(=S)n(C2CC2)c(O)c1/C=N/Nc1cccc2ccccc12 | i | i | i | i
O=C1C(Nc2ccccc2)=C/C(=N/S(=O)(=O)c2cccs2)c2ccccc21 | ? | ? | 10µM | i
O=CC(Br)P(=O)(N1CCOCC1)N1CCOCC1 (configuration not stated) | i | i | i | 56µM
Clc1ccc(CNc2ccc(N3CCN(Cc4ccccc4)CC3)cc2)cc1 | 7.9µM | i | i | i
O=c1c2ccccc2nc(COc2ccccc2)n1/N=C/c1ccc(O)c(O)c1 | i | i | 3.55µM | i
CCOC(=O)c1ccc(NC(=O)c2cnn(-c3ccc(C)cc3C)c2C2CCN(C(=O)OC(C)(C)C)CC2)cc1 | nt | nt | nt | i
CCCCC(=O)Nc1sc2c(c1-c1nc3ccccc3s1)CCN(C(C)=O)C2 | nt | nt | 0.5µM | ?
CCOC(=O)C1CCCN(S(=O)(=O)c2cc3c(cc2C)NC(=O)CO3)C1 (configuration not stated) | nt | nt | nt | i
COc1ccc(CSc2nc3ncccc3[nH]2)cc1 | nt | nt | nt | i
CSCCC(NC(=O)COc1ccccc1)C(=O)OCC(=O)c1ccccc1 (configuration not stated) | i | ? | i | i
Cc1cccc(C)c1NC(=O)COC(=O)c1c2c(nc3ccccc13)/C(=C\c1ccc3c(c1)OCO3)CCC2 | i | i | 28.2µM | i
CC(OC(=O)c1c2c(nc3ccccc13)/C(=C\c1ccc3c(c1)OCO3)CCC2)C(=O)Nc1ccc(S(N)(=O)=O)cc1 (configuration not stated) | i | nt | i | ?
O=C(CN(c1ccc(Cl)cc1)S(=O)(=O)c1ccc(Cl)c([N+](=O)[O-])c1)NCCc1ccc(F)cc1 | i | i | 31.6µM | i
O=c1[nH]c(=S)n(C2CC2)c(O)c1/C=N/Nc1ccccc1 | i | i | 12.6µM | i
Nc1nc2c(s1)CCc1c-2cnn1-c1ccccc1 | i | nt | i | 89µM
Cc1nnc(NCc2ccc(Cl)cc2)c2c1nnn2Cc1ccc(F)cc1 | nt | nt | nt | i
COc1cc(NC(=O)CCc2c(C)nc3c(c(C)nn3-c3ccccc3)c2C)cc(OC)c1OC | nt | nt | nt | i
COc1ccc(-c2nc(C#N)c(NCCCN3CCOCC3)o2)cc1 | i | i | 28.2µM | i
CC1Cc2nc(SCC(=O)Nc3ccc4c(c3)OCO4)n(CCc3ccccc3)c(=O)c2S1 (configuration not stated) | i | i | ? | ?
COc1ccc(NC(=O)C2=C(C)Nc3nc(SCc4ccc(Cl)cc4)nn3C2c2cccc(OC)c2OC)cc1 (configuration not stated) | nt | nt | nt | i
SMILES | AMA1-RON2 inh | RE007 growth inh | AmpC no deterg | AmpC inh detg
c1ccc(-c2cn(C[C@H]3CC[C@@H]([C@@H]4CC[C@H](Cn5cc(-c6ccccc6)nn5)O4)O3)nn2)cc1 | i | i | i | i
Cc1ccccc1-n1c(-c2csc(C)c2C)n[nH]c1=S | i | i | 22.4µM | ?
Cc1nc2cc(NC(=O)NCc3ccco3)ccc2o1 | i | i | 0.35µM | i
S=C(NCc1ccco1)Nc1ccc(Br)cn1 | i | i | i | i
CCn1c(SCC(=O)N=Nc2c(O)[nH]c3ccccc23)nc2ccccc21 | i | i | 5µM | i
Cc1ccc(S(=O)(=O)N2CCC(C(=O)Nc3ccccc3N3CCCCC3)CC2)cc1 | i | i | i | 32µM
Cc1c(C(=O)NCCSCc2ccccc2Cl)cccc1[N+](=O)[O-] | i | i | 0.25µM | i
Cc1cccc2sc(NNC(=O)c3ccc(S(=O)(=O)N4CCc5ccccc5C4)cc3)nc12 | i | i | 14µM | i
CCOC(=O)c1ccc(NC(=O)C(CC)Sc2nnc3c4ccccc4n(C)c3n2)cc1 (configuration not stated) | nt | nt | nt | i
CCOC(=O)C(=Cc1ccc(N(C)C)cc1)C(=O)c1ccccc1 | i | i | nt | nt
O=C(O)COc1ccc(/C=N/n2c(COc3ccccc3)nc3ccccc3c2=O)cc1 | i | i | i | i
COc1ccc(OC)c(-c2noc(N3CCN(c4cccc(C(F)(F)F)c4)CC3)n2)c1 | nt | nt | nt | i
CC(C)Cc1nn2c(=O)cc(COC(=O)c3ccccc3NC(=O)c3cccs3)nc2s1 | nt | nt | nt | i
N#Cc1c(-c2ccco2)cc(-c2ccccc2)[nH]c1=O | i | i | i | i
Nc1nc(SCC(=O)Nc2ccccc2)nc2nc3c(cc12)CCCC3 | i | i | 16µM | i
COc1ccc(NC(=O)c2noc3c2CCC3)cc1 | i | 39.8µM | i | i
Cc1ccc(S(=O)(=O)c2nc(-c3ccccc3F)oc2NCc2ccccc2)cc1 | nt | nt | nt | i
O=C(c1cccs1)c1no[n+]([O-])c1C(=O)c1cccs1 | i | 28.2µM | i | i
Cc1ccc(S(=O)(=O)c2nc(C)oc2NCc2ccccc2)cc1 | nt | nt | i | 50.1µM
Cc1ccc(S(=O)(=O)/N=C2\C=C(Nc3ccc(O)cc3)C(=O)c3ccccc32)cc1 | 20µM | i | i | nt
CSc1cccc(NC(=O)c2cc(S(=O)(=O)N3CCc4ccccc43)cn2C)c1 | i | i | 10µM | i
COc1ccccc1CNC(=O)C1CCCN(S(=O)(=O)c2ccc3c(c2)CCCN3C(C)=O)C1 (configuration not stated) | nt | nt | nt | i
C=CC(=O)Nc1cccc(N(C)c2ccnc(Nc3ccc(N4CCN(C)CC4)cc3)n2)c1 | 22µM | i | nt | nt
O=P(C(Cl)Cl)(N1CCOCC1)N1CCOCC1 | i | i | i | i
CCOC(=O)c1c(C)n(-c2ccccc2)c2ccc(OC(=O)COc3ccc(Cl)cc3)cc12 | nt | nt | nt | i
SMILES | AMA1-RON2 inh | RE007 growth inh | AmpC no deterg | AmpC inh detg
COC(=O)c1cc(NC(=O)[C@H](CCS(C)(=O)=O)N2Cc3ccccc3C2=O)cc(C(=O)OC)c1 | nt | nt | nt | i
CN(C)c1ccc(C=C2C=C(c3ccccc3)OC2=O)cc1 | 8.91µM | i | nt | nt
O=C1C2C3C=CC(C3)C2C(=O)N1c1ccccc1 (configuration not stated) | i | i | i | i
CCN(C(=O)c1c(C)oc2ncn(CC(C)C)c(=O)c12)c1cccc(Cl)c1 | nt | nt | nt | i
Cc1ccc(S(=O)(=O)c2nnn3c2nc(N2CCOCC2)c2sccc23)cc1C | nt | nt | nt | i
CCCOc1ccc(CN(C(=O)c2cc(=O)c3ccc(C)cc3o2)C2CCS(=O)(=O)C2)cc1 (configuration not stated) | nt | nt | nt | i
